High-throughput results: PubChem, National Center for Advancing Translational Sciences (NCATS)
FMDV inh: blocks foot and mouth disease virus; FMDV antiviral cell-based qHTS; 1.2% of 410,000 active; Potency, µM (top dose mostly 57.9 µM), most hits filed as inhibitors; calls by dose curve; tested in HEK293T cells; note: read-out not given here; nearly all actives have a fitted effect of over 45% in size
LASV entry inh: inhibitors of Lassa virus binding or cell entry; 1.2% of 300,000 active; AID 540256; Lassa virus pseudotype entry inhibition, cell reporter; Potency, µM (top dose mostly 37.9 µM), actives largely listed as inhibitors; calls by dose curve; tested in HEK293 cells; note: nearly all actives have a fitted effect of over 50% in size
Cycloheximide cs: counter-screen hit for Shiga toxin inhibitors, cycloheximide. 12% of 300,000 active. AID 2314. cell reporter, cycloheximide protein synthesis inhibition counterscreen. max response, %; in the data active = max response mostly above about 13%, no sharp cut-off; inactive = mostly below about 14%; note: read at 38.3 µM for the half of the compounds with a filed dose
Marburg entry inh: Marburg virus entry inhibition; Marburg virus pseudotyped entry inhibition, cell reporter; Potency, µM (series often up to 37.8 µM), most hits filed as inhibitors; 1.8% of 300,000 active; AID 540276; calls by dose curve; tested in HEK293 cells
HCV inh: inhibitors of hepatitis C virus infection. AID 651820. Potency, µM (series often up to 41.8 µM), most hits filed as inhibitors. 3.4% of 340,000 active. Huh7.5.1 HCVcc-Cre infection, luciferase reporter, 44 h; active = well fitted inhibition curve with a large enough effect; inconclusive = small, poorly fitted or top-dose-only effect, or another doubt; inactive = no such curve, though single readings can be large or run the other way
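After 44 h co-culture of compound, cells and HCVcc-Cre (~0.5 moi), substrate is added for 15 min at room temperature and luciferase measured over 15 sec. Cells were seeded at 1,000/well and pre-cultured 4 h.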
Shiga inhibitor: Shiga toxin inhibition. Vero cells, Shiga toxin protein synthesis inhibition reporter. inhibition, % at 38.7 µM. 9.2% of 290,000 active; in the data active = inhibition mostly above about 28%, no sharp cut-off; inactive = mostly below about 43%
Numbers stand for hits; 0 = inactive; ? = inconclusive; - = no result shown; ! = not confirmed by another sample. Hits are enriched below; roughly 13% of the tested compounds scored in any of these assays.

SMILES | FMDV inh | LASV entry inh | Cycloheximide cs | Marburg entry inh | HCV inh | Shiga inhibitor
CC(C)C(=O)N1CCN(c2nc(-c3ccccc3)c3c(c2C#N)CCCC3)CC1 | ? | ? | 0 | ? | 6.3µM | 0
Oc1ccccc1C1=NOC(O)(C(F)F)C1 (centres undefined) | 0 | 0 | 0 | 0 | 0 | 0
CN(C)CCCNC(=O)/C(=N\O)c1ccccc1 | 0 | 0 | 0 | 0 | 0 | 0
COc1ccccc1-c1noc(-c2ccccc2C(=O)NCC2CCCO2)n1 (centres undefined) | 0 | - | 16 | - | 0 | 0
Oc1ccccc1O | 0 | ? | - | 2.5µM! | ? | -
Cc1ccccc1NC(=O)c1ccc2nc(N3CCOCC3)sc2c1 | 0 | - | 27.9 | - | ? | 38.1
Cc1cc(C)c2c(CN3CCN(CCO)CC3)cc(=O)oc2c1 | 0 | 0 | 72 | 0 | 0 | 57
CCC(=O)c1ccc(OCC(=O)OC(C)C(=O)NCc2ccc3c(c2)OCO3)cc1 (centres undefined) | 0 | 0 | - | ? | 0 | -
COc1ncnc2c1NC1=C(S2)C(=NCCC(=O)O)CC(C)(C)C1 | 0 | 0 | 0 | 0 | 0 | 0
Cc1ccc(C)n1-c1ccc(C(=O)N2CCC(C(N)=O)CC2)cc1 | 0 | ? | 0 | 0 | 0 | 0
Cc1cc(NO)nc(-c2ccc(Br)cc2)n1 | 0 | ? | 47 | 0 | ? | 109
CCOC(=O)c1ccc(N/C=C\C(=O)c2cccc(OC)c2)cc1 | 0 | 0 | 48 | ? | 0 | 95
c1ccc(CCn2nnnc2C(c2cccnc2)N2CCN(c3ccccc3)CC2)cc1 (centres undefined) | - | ? | 0 | ? | 0 | 0
COc1ccc(CN2C(=O)c3cccnc3C2=O)cc1S(=O)(=O)N1CCCCC1 | 0 | - | 0 | - | 0 | 0
COc1cc(/C(C)=N/Nc2ccc(C(=O)O)cc2)cc(OC)c1OC | 0 | ? | 70 | ? | 0 | 171
Cc1cccc(/C=N/Nc2ccc3ccccc3n2)c1 | 6.31µM | - | 0 | - | ? | 0
Cc1cccc(C(=O)NCC(C)NC(=O)c2cccc(C)c2)c1 (centres undefined) | 0 | 0 | 0 | ? | 0 | -
CC(C)c1ccc(-n2c(O)c(C=NCCN3CCNCC3)c(=O)[nH]c2=S)cc1 | 0 | - | 0 | - | 0 | 0
NC(=O)c1nsc(C(=O)N(c2ccccc2)C(C(=O)NCc2ccc(F)cc2)c2ccc(O)cc2)c1N (centres undefined) | 0 | 2.2µM | 0 | ? | ? | 0
CSc1ccc(C(c2c(C)[nH][nH]c2=O)c2c(C)[nH][nH]c2=O)cc1 | 0 | 0 | 0 | 0 | 0 | 0
Cc1ccc(C(O)CSc2nnc(-c3ccc4ccccc4c3)n2C)cc1 (centres undefined) | 0 | ? | 0 | 0 | 0 | 0
Cc1ccc(SCCC(=O)Nc2ccccc2C(=O)NC(C)C)cc1 | 0 | 0 | 0 | 0 | 0 | 0
CCOc1ccc(C2=C(C=C(C#N)C#N)C(c3ccccc3)c3ccccc3O2)cc1 (centres undefined) | 0 | 0 | 0 | 0 | ? | 0
COc1ccc(C(=O)Nc2cccc(-c3nnc(-c4ccco4)o3)c2)cc1 | 35µM | 0 | 31 | ? | 13µM | 0
CCOC(=O)c1c(C)oc2c1c(CN1CCN(C(=O)OCC)CC1)c(O)c1ccccc12 | 0 | 0 | 71 | 0 | ? | 104
SMILES | FMDV inh | LASV entry inh | Cycloheximide cs | Marburg entry inh | HCV inh | Shiga inhibitor
CC1SC(c2ccc(F)cc2)N(CCc2ccccc2)C1=O (centres undefined) | 0 | 0 | 24.1 | 0 | 0 | 42.0
O=C(NCCCN1CCOCC1)c1ccc(S(=O)(=O)N2CCOCC2)cc1 | - | 0 | 25.9 | 0 | 0 | 0
CCCOC(=O)c1cccc(NC(=O)C(C)(C)C)c1 | 0 | ? | 18.1 | 0 | ? | 32.2
Cc1cc(C)cc(NC(=O)C2CCCN(c3nc(C)cc(C)n3)C2)c1 (centres undefined) | 0 | 0 | 0 | 0 | - | 0
COc1ccc(OCc2cc(C(=O)N3C[C@@H](C)O[C@@H](C)C3)no2)c(Cl)c1 | 0 | 0 | 40.4 | ? | 0 | 94.4
C/C(=N\NC(=O)CCc1ccccc1)C1C(=O)c2ccccc2C1=O | 0 | ? | 24 | ? | 0 | 67
CC(C)C(=O)Nc1cccc(NC(=O)c2cccc([N+](=O)[O-])c2)c1 | 0 | 0 | 0 | 0 | 0 | 0
COC(=O)c1c(-c2cccs2)csc1NC(=O)c1cc(OC)c(OC)c(OC)c1 | 0 | 0 | - | ? | - | -
Cn1c(-c2ccccc2)cc2onc(-c3ccccc3)c2c1=O | 0 | - | - | - | ? | -
N#Cc1c(N)nc(N2CCCC2)c(C#N)c1-c1ccc(Cl)cc1 | 0 | ? | 0 | 0 | 0 | 0
Nc1ccc(Oc2ccc([N+](=O)[O-])cc2[N+](=O)[O-])cc1 | 0 | 0 | 0 | 0 | 0 | 0
Cc1cc(C(=O)N/N=C\c2cc(C(C)(C)C)c(O)c(C(C)(C)C)c2)n[nH]1 | 0 | 0 | 0 | ? | 0 | 0
COc1ccc(/C=C(/NC(=O)/C=C/c2ccccc2)C(=O)O)cc1 | 0 | 0 | 0 | 0 | 0 | 0
Brc1ccc(-c2ccc(CNCc3ccccn3)o2)cc1 | 0 | - | 26 | - | 0 | 0
CCOc1ccc2nc(SCc3cccc(C)c3)nc(C)c2c1 | 0 | 0 | 0 | 0 | 0 | 0
Cc1ccc(S(=O)(=O)N(C)C)cc1NC(=O)c1cc(C(C)(C)C)nn1Cc1ccccc1 | ? | - | 0 | - | 5.6µM | 0
CCN(CC)C(=O)CSc1nc2ccc(NC(=O)CSc3nnc(COc4ccccc4C)n3C)cc2s1 | 22.4µM | ? | 0 | 0 | 10µM | 0
Cc1ccc(C(=O)Nc2ccc3[nH]c(=O)[nH]c3c2)c(C)c1 | 0 | - | 0 | - | 0 | 0
O=[N+]([O-])c1ccc(CN2CCN(c3ccc4ccccc4n3)CC2)cc1 | ? | 0 | 0 | 0 | ? | 0
c1ccc(CCC2Cc3ccccc3N2)cc1 (centres undefined) | 0 | - | - | - | 0 | -
Cc1cccc(N=Nc2c(C)nn(-c3ccccc3)c2N)c1C | 0 | 0 | 77 | 0 | ? | 72
N#C/C(=C/c1cn(-c2ccccc2)nc1-c1cccc(OCc2ccc(F)cc2)c1)C(=O)NCCCn1ccnc1 | 0 | ? | 0 | ? | 5.62µM | 0
C=Cc1ccc(Cn2c(SCC(=O)N3CCN(c4ccc(F)cc4)CC3)nc3ccccc32)cc1 | 0 | - | - | 0 | - | -
CCOc1ccccc1C(=O)N1CC(=O)Nc2ccc(C)cc2C1c1ccccc1 (centres undefined) | 0 | 0 | - | 0 | - | -
CCNC(=S)Nc1cccc([N+](=O)[O-])c1 | - | 0 | 0 | 0 | 0 | 0
Nc1ncnc(N2CCc3ccccc32)c1[N+](=O)[O-] | 0 | 0 | 0 | 0 | 0 | 0
O=C(CSc1nnnn1-c1ccc2c(c1)OCCO2)c1cccc2c1OCCO2 | 0 | 0 | 32.6 | 0 | ? | 0
Cc1ccccc1CN1C[C@@H]2C[C@@H](c3cn[nH]c3-c3ccccc3)N3CCC[C@@]23C1=O | 0 | ? | 0 | ? | 12.6µM | 0
CCOC(=O)/C(=N\Nc1ccccc1)c1csc(Nc2ccc(C)cc2)n1 | - | 0 | 0 | 0 | ? | 0
Cc1cc(NC(=O)c2c(F)cccc2Cl)no1 | 0 | 0 | 13 | 0 | 0 | 56
